Sampled rows, rich in hits. Any-hit rate of the full collection: about 1.1%.
AmpC inh no detg = qHTS Inhibitors of AmpC Beta-Lactamase (assay without detergent); AmpC nitrocefin hydrolysis, absorbance 480 nm, 0.0001% Triton; P00811; actives 0.52% (n = 330,000); Potency, µM (highest dose often 57.1 µM), for inactives: top-dose activity change, negative = inhibition, hits mostly inhibitors;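 also: plate controls were no compound for no effect and no enzyme for full effect; nearly all actives have a fitted effect of over 20% in size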
Target sequence (P00811 whole entry, looked up): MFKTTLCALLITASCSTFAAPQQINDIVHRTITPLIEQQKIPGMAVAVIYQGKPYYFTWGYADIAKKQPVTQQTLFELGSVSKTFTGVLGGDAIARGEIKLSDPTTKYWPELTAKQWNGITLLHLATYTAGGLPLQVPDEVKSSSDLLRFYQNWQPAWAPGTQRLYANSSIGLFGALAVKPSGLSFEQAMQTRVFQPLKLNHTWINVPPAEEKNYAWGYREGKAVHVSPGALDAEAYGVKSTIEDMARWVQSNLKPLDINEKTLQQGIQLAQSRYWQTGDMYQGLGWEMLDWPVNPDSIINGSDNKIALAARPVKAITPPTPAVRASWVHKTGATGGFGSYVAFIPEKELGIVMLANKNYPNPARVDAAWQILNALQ
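20 mM phosphate pH 7.0 + 0.01% (detergent screen) or 0.0001% Triton X-100; 5.3 nM AmpC reagent; cpd preinc 15 min RT; nitrocefin (800 uM stock) to start; A480 q20 s × 4 min; Activity was normalised to no-enzyme and no-compound control wells.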
AMA1-RON2 inh = qHTS for Inhibitors of AMA1-RON; Towards Development of Antimalarial Drug Lead: Primary Screen; AlphaScreen AMA1-biotinylated RON2 peptide binding; AID 720542, 2013; actives 0.2% (n = 360,000); Potency, µM (titrated, usually from 58.2 µM), for the others: top-dose activity change, negative = inhibition, actives largely listed as inhibitors; Plasmodium falciparum AMA1 (3D7) - RON2 peptide interaction;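 also: 0% = vehicle wells and -100% = peptide control; nearly all actives have a fitted effect of over 45% in size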
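AMA1 (3D7) with his tag at 25 nM final met compounds first, then biotinylated RON2 peptide at 25 nM; detection used donor plus acceptor beads, 10 µg/mL apiece, read by AlphaScreen after 30 min at room temperature.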
AmpC inh detg = qHTS Inhibitors of AmpC Beta-Lactamase (assay with detergent); P00811; AmpC hydrolysis of nitrocefin, absorbance 480 nm, 0.01% Triton; Potency, µM (doses to about 114 µM), for inactives: at the top dose activity change, negative = inhibition, actives largely listed as inhibitors; actives 0.041% (n = 370,000); AID 485294, 2010;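 also: 0% = no-compound wells and -100% = no-enzyme wells; nearly all actives have a fitted effect of over 25% in size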
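AmpC (5.3 nM in the dispensed reagent) in 20 mM phosphate pH 7.0 with 0.01% (detergent screen) or 0.0001% Triton X-100 was preincubated with compounds for 15 min at room temperature. Nitrocefin was then added from an 800 uM solution, and hydrolysis was followed at 480 nm.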
Giardia FBPA inh-1 = qHTS Assay for Inhibitors of Fructose-1,6-bisphosphate Aldolase from Giardia Lamblia | A8B2U2 | purified Giardia FBPA | Potency, µM (highest dose often 59.6 µM), inactives show top-dose activity, negative = inhibition, most hits filed as inhibitors | actives 0.71% (n = 290,000); also: nearly all actives have a fitted effect of over 55% in size
Target sequence (A8B2U2 whole entry, looked up): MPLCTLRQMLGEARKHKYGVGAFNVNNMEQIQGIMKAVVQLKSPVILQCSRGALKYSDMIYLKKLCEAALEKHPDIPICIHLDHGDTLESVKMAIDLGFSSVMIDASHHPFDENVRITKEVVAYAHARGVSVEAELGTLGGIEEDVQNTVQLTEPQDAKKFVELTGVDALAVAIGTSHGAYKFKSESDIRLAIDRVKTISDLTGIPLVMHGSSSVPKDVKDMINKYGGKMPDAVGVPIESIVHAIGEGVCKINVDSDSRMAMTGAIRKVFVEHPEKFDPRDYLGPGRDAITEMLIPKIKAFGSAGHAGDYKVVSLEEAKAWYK
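40 nM FBPA preincubated 10 min at RT with compound (up to 57.5 uM final), then substrate plus GAPDH/TPI/NAD/arsenate coupling and diaphorase/resazurin added. Fluorescence read after 20 min at RT, 525/598 nm.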
Giardia growth = qHTS Assay for Inhibitors of Fructose-1,6-bisphosphate Aldolase from Giardia Lamblia: Giardia lamblia growth inhibition. shares compounds with Giardia FBPA inh-1. Giardia lamblia trophozoite growth inhibition. Potency, µM (series often up to 57.5 µM), inactives show top-dose activity change, negative = inhibition, most hits filed as inhibitors. actives 5% (n = 1,500). AID 2785, 2010;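 also: trophozoites exposed to compound for 48 h at 37 °C; nearly all actives have a fitted effect of over 70% in size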
Mammalian tox = qHTS Assay for Inhibitors of Fructose-1,6-bisphosphate Aldolase from Giardia Lamblia: Mammalian cellular toxicity; mammalian cell viability counter-screen, qHTS; actives 4% (n = 1,500); Potency, µM (series often up to 57.5 µM), inactives show at the top dose viability change, negative = toxicity, actives largely listed as inhibitors; shares compounds with Giardia FBPA inh-1;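 also: Chinese hamster ovary cells used as mammalian cytotoxicity surrogate; viability measured as cellular ATP by luminescence; compound exposure lasted 48 h before reading; nearly all actives have a fitted effect of over 60% in size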
Giardia FBPA inh-2 = qHTS Assay for Inhibitors of Fructose-1,6-bisphosphate Aldolase from Giardia Lamblia: Primary screen confirmation | AID 2787, 2010 | purified Giardia aldolase enzyme activity, qHTS | actives 5% (n = 1,500) | shares compounds with Giardia FBPA inh-1 | Potency, µM (doses to about 57.5 µM), for the others: at the highest dose activity change, negative = inhibition, actives largely listed as inhibitors; also: nearly all actives have a fitted effect of over 45% in size
Rabbit FBPA inh = qHTS Assay for Inhibitors of Fructose-1,6-bisphosphate Aldolase from Giardia Lamblia: Rabbit FBPA Selectivity; actives 4% (n = 1,500); Potency, µM (doses to about 57.5 µM), inactives show at the highest dose activity, negative = inhibition, actives largely listed as inhibitors; Rabbit muscle FBPA enzyme inhibition, selectivity counter-screen; shares compounds with Giardia FBPA inh-1; also: nearly all actives have a fitted effect of over 60% in size
GAPDH counter = qHTS Assay for Inhibitors of Fructose-1,6-bisphosphate Aldolase from Giardia Lamblia: Coupling assay counterscreen confirmation; AID 2795, 2010; shares compounds with Giardia FBPA inh-1; Potency, µM (doses to about 57.5 µM), without a hit: at the highest dose activity change, negative = inhibition, hits mostly inhibitors; GAPDH coupling enzyme counterscreen, biochemical, qHTS; actives 6% (n = 1,500); also: nearly all actives have a fitted effect of over 55% in size
* marks the source's active call; other numbers are inactive results; u = inconclusive; x = no result shown; [ ] = remark or other dose. Calls follow the shape of the dose curve; as a rule, active = well fitted curve in the direction sought with a large enough effect; inconclusive = small, poorly fitted or top-dose-only effect, or another doubt; inactive = no such curve, though single readings can be large; an effect the other way counts as inactive or inconclusive. Unless noted, % is scaled to controls: 0 for no effect and ±100 for the full control effect; potency is read from the fitted curve at half-maximal effect.

SMILES | AmpC inh no detg | AMA1-RON2 inh | AmpC inh detg | Giardia FBPA inh-1 | Giardia growth | Mammalian tox | Giardia FBPA inh-2 | Rabbit FBPA inh | GAPDH counter
CCc1cccc(NC(=O)Cn2c(=O)n(CCC(=O)NCc3ccccc3Cl)c(=O)c3sccc32)c1 | x | x | 1% | x | x | x | x | x | x
O=C(N/N=C/C=C/c1ccc2c(c1)OCO2)c1ccc([N+](=O)[O-])cc1 | -22% | 102% | u | 6% | x | x | x | x | x
COC(=O)c1nnc(SC)nc1C(=O)OC | x | x | x | -4% | x | x | x | x | x
CCOc1ccc(C(C)=O)cc1Cc1c(O)[nH]c(=S)[nH]c1=O | -19% | 7% | 2% | 22µM* | -16% | 1% | -8% | 1% | -16%
CN1CCN(C(=S)NC(=O)c2cccc([N+](=O)[O-])c2)CC1 | -11% | 37% | -14% | 1.8µM* | -22%[38.3 µM] | -16% | -5% | 0% | -1%
CC(C)(C)C(=O)Nc1nc(-c2ccc3c(c2)OCO3)cs1 | -19% | -8% | u | -11% | x | x | x | x | x
O=C(NC(=S)N(CCO)Cc1ccccc1)c1ccc(S(=O)(=O)N2CCCC2)cc1 | -33% | 55% | u | 8.9µM* | 0%[10.4 µM] | 7% | 4% | 8% | 10%
O=C(O)c1ccc(CN2C[C@@H](CO)O[C@@H](n3cnc4c(NCc5ccc(F)cc5)ncnc43)C2)cc1 | x | 3% | x | x | x | x | x | x | x
N#CCCn1cnc2c(=S)nc[nH]c21 | -4% | 9% | 2% | 14µM* | -26% | -2% | 8% | 7% | -13%
Cc1cc(C)c2c(NC(=S)NC(=O)c3ccccc3)nn(C)c2n1 | 20% | 6% | u | 18µM* | -12%[10.4 µM] | -12% | 10% | 5% | 10%
CCOc1ccccc1CN1CCC(N2CCOCC2)CC1 | -12% | -25% | -2% | 8.9µM* | 21%[38.3 µM] | -13% | u | 13% | -8%
COCc1cc(=O)[nH]c(=S)[nH]1 | -24% | 27% | 2% | 4.5µM* | u | -4% | 5% | 1% | 13%
O=C(NNc1cccc(Cl)n1)C(F)(F)F | -19% | 32% | -21% | 20µM* | u | 9% | -13% | -2% | 1%
CCCCOc1ccc(C(=O)NCC(=O)NCC2CCCO2)cc1 (centres undefined) | 1% | 12% | -11% | x | x | x | x | x | x
CCNC(=S)NS(=O)(=O)c1ccc(C)cc1 | -21% | 17% | -9% | 3.5µM* | 17%[38.3 µM] | -3% | 7% | 12% | -1%
O=C(CN1CCC(NC(=O)c2ccccc2F)CC1)Nc1ccc2c(c1)OCO2 | -3% | 6% | 5% | 2% | x | x | x | x | x
CC(C)C[C@H]1CN(CCCC[C@@H]2CNC(=O)C(=O)N2CCc2ccccc2)C(=O)C(=O)N1CCc1ccccc1 | x | -3% | x | x | x | x | x | x | x
COCCNC(=O)C1(C)CCCN(Cc2ccc(Cl)nc2)C1 (centres undefined) | x | -6% | x | x | x | x | x | x | x
Cc1oc(-c2ccc(C(=O)NCc3cccc(F)c3)cc2)nc1COc1ccccc1 | x | x | 10% | x | x | x | x | x | x
CCc1ccccc1NC(=O)NC1CCCCC1 | 0% | 0% | 5% | 34% | x | x | x | x | x
CCc1nnc(N/N=C/c2c(F)cccc2Cl)n1N | -14% | 32% | -19% | 20µM* | -26% | 1% | -27% | -15% | -13%
CNc1n[nH]c(=S)s1 | -14% | -3% | 1% | 18µM* | -17% | 1% | -1% | -4% | 12%
CCCCC(=O)N/N=C/c1c(O)n(Cc2ccco2)c(=O)[nH]c1=O | -21% | 16% | u | 16% | x | x | x | x | x
COc1ccc(Br)cc1CN(C)CC(=O)NCc1ccc(F)cc1 | 55% | u | -9% | 14µM* | -15%[10.4 µM] | -4% | 2% | 1% | 14%
Cc1ccc(F)cc1C(=O)N1CCCC(c2cc(C(=O)Nc3ccccc3Cl)no2)C1 (centres undefined) | x | -3% | x | x | x | x | x | x | x
SMILES | AmpC inh no detg | AMA1-RON2 inh | AmpC inh detg | Giardia FBPA inh-1 | Giardia growth | Mammalian tox | Giardia FBPA inh-2 | Rabbit FBPA inh | GAPDH counter
O/N=C/c1ccc2cccc(O)c2n1 | -5% | 108% | -5% | 7.1µM* | 9%[10.4 µM] | -10% | 2µM* | -29% | -28%
CC(=O)Nc1nc(C)nc(-c2ccccc2)c1C(C)=O | -11% | 2% | -9% | 16µM* | 23% | -7% | 3% | 9% | 10%
CCOc1cc(/C=N/Nc2ncnc(Cl)c2N)ccc1O | -21% | 34% | 2% | u | x | x | x | x | x
COC(=O)Nc1sc2c(c1C(N)=O)CCC(C)C2 (centres undefined) | -21% | 0% | -4% | 8.9µM* | -14%[38.3 µM] | 8% | u | u | u
CC(=O)Nc1n[nH]c(=S)s1 | x | 27% | x | x | x | x | x | x | x
COC(=O)C1=C(C)NC(C)=C(C(=O)NCCCN2CCC(c3ccccc3)(c3ccccc3)CC2)C1c1ccc([N+](=O)[O-])cc1 (centres undefined) | x | x | x | -7% | x | x | x | x | x
CNC(=O)c1c(C)[nH]c(=S)c(C#N)c1-c1ccco1 | 49% | 15% | 2% | 13µM* | 3%[10.4 µM] | 15% | 6% | 1% | 13%
Cc1cc(Cl)c(OCCOCCN2CCN(C)CC2)c(Br)c1 | 1% | u | u | 22µM* | 7%[10.4 µM] | 13% | 4% | 3% | 11%
CCN(CC)S(=O)(=O)c1cc(NC(=O)C2CCN(c3ncnc4sc(C)c(C)c34)CC2)ccc1Cl | -15% | -7% | -11% | x | x | x | x | x | x
CCNc1nc(C(=O)O)nc(N2CCOCC2)n1 | -11% | u | -7% | 22µM* | 18%[10.4 µM] | 4% | -5% | 1% | 8%
COc1ccc(-c2nnc(SCC(=O)NCCc3ccc(OC)c(OC)c3)nc2-c2ccc(OC)cc2)cc1 | x | x | -4% | x | x | x | x | x | x
CN(C)C(CNC(=O)c1ccc(NC(=O)CC#N)cc1)c1ccccc1 (centres undefined) | -2% | -10% | 3% | 0% | x | x | x | x | x

Assay outcomes deposited in PubChem BioAssay by National Center for Advancing Translational Sciences (NCATS).
